Compound activity as filed in PubChem.
Most compounds without a hit are left out; they make up all but 7.3% or so of the library.
RORg inh: blocks mouse ROR gamma transcriptional activity; Drosophila S2 Gal4-RORgamma UAS-luciferase reporter, 20 h; Potency, µM (titrated, usually from 53.6 µM), usual class: inhibitors; 310,000 tested, 5.4% active; note: nearly all actives have a fitted effect of over 60% in size
Target sequence (P51450 whole entry, looked up, the tested form may be a part): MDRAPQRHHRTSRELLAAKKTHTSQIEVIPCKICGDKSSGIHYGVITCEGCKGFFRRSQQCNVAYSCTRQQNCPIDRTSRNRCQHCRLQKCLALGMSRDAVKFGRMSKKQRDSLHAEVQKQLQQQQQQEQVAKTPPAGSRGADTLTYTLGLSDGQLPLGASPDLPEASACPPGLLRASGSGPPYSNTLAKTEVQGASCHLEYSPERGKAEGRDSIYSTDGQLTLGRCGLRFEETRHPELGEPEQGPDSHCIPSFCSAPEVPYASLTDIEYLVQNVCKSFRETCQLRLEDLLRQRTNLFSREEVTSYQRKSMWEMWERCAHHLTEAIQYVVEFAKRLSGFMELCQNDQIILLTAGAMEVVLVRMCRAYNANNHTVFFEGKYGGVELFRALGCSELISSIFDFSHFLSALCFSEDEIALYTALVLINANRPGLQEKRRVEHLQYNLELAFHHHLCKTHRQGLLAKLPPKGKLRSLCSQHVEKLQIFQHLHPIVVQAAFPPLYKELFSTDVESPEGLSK
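Schneider cells (Drosophila), stable Gal4 DBD–ROR gamma + UAS-luc; 1 hr cmpd preincubation; Cu2+ induction 700 uM final; 20 hr ambient; luminescence.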
Tau fibril FP: inhibitors of human tau fibril formation; P10636; K18 P301L tau heparin fibrillization, Alexa594 FP, 6 h; Potency, µM (titrated, usually from 57.7 µM), hits mostly inhibitors; 280,000 tested, 0.39% active; AID 1468; note: nearly all actives have a fitted effect of over 55% in size
Target sequence (P10636 561-689 P618L limits assumed): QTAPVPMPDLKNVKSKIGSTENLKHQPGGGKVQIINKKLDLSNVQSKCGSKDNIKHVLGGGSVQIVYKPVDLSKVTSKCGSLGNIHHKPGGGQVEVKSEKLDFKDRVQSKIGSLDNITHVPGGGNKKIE
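Quantitative HTS format: compounds meet 15 uM recombinant K18 P301L tau and Alexa 594-tau tracer in 100 mM sodium acetate pH 7; 20 uM heparin triggers fibrillization at 37 C over 6 hr; FP gives the signal.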
Tau fluor counter: counter-screen for tau fibril formation inhibitors. Potency, µM (top dose mostly 57.7 µM). 280,000 tested, 0.93% active. tau K18 P301L Alexa594 fluorescence, heparin fibrillization; note: nearly all actives have a fitted effect of over 55% in size
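Human K18 P301L tau (15 uM unlabeled plus 0.24 uM Alexa 594-labeled, final) in 100 mM sodium acetate pH 7 was mixed with compound and 20 uM heparin and incubated 6 hr at 37 C.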
VP16 counter: Gal4-VP16 reporter inhibition counter-screen. Potency, µM (top dose mostly 53.6 µM), usual class: inhibitors. 310,000 tested, 3.5% active. Drosophila S2 Gal4-VP16 UAS-luciferase, luminescence, 20 h;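 note: Gal4-VP16 expression switched on by copper sulfate through the metallothionein promoter; nearly all actives have a fitted effect of over 50% in size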
Tau ThT inhib: inhibitors of human tau fibril formation, thioflavin T binding; P10636; recombinant tau K18 P301L (four-repeat tau fragment), heparin-induced fibrillization, ThT fluorescence; Potency, µM (series often up to 57.4 µM), actives largely listed as inhibitors; 270,000 tested, 2.1% active; note: nearly all actives have a fitted effect of over 55% in size
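In this qHTS, human K18 P301L tau is incubated with compound and heparin for 6 hr at 37 C, and Thioflavin T fluorescence then reports fibril load.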
Numbers stand for hits; i = inactive; ? = inconclusive; nt = no result shown; [ ] = remark or other dose. Calls come from the whole dose curve; as a rule, active = well fitted curve in the direction sought with a large enough effect; inconclusive = small, poorly fitted or top-dose-only effect, or another doubt; inactive = no such curve, though single readings can be large; an effect the other way counts as inactive or inconclusive.

SMILES | RORg inh | Tau fibril FP | Tau fluor counter | VP16 counter | Tau ThT inhib
CCN(CC)c1ccc(C(=O)Nn2cnc3ccccc3c2=O)cc1 | i | nt | nt | i | nt
O=C(CSc1ncccc1C(=O)O)c1ccc2ccccc2c1 | 11.2µM | i | i | 2.24µM | i
COc1cccc(CNc2ccccc2O)c1OCc1ccccc1F | ? | i | ? | i | ?
COC(=O)/C=C1\SC(N2CCOCC2)=C(c2ccc(OC)cc2)C1=O | i | ? | i | i | 28.2µM
CC(=O)c1cccc(NC(=O)/C=C/c2ccc([N+](=O)[O-])s2)c1 | 10µM | ? | ? | 4.47µM | 3.98µM
CCSc1ncc(/C=N/Nc2ccccc2)n1C | ? | ? | ? | ? | 4.5µM
CC(=O)c1nnn(-c2ccc(C)cc2Cl)c1C | nt | i | i | nt | i
COc1cccc(/C=N/NC(=O)c2cccc(N3CCCC3=O)c2)c1 | i | nt | nt | i | nt
Cc1ccc(-c2nc(-c3cccs3)c(-c3cccs3)[nH]2)cc1 | nt | i | ? | nt | i
Cc1cc(C(=O)N/N=C/c2ccc3c(c2)OCO3)c2ccccc2n1 | i | i | i | i | i
COc1ccc(-c2cc(-c3ccc4c(c3)NC(=O)CO4)nc3c2COc2ccc(C)cc2-3)cc1 | nt | ? | i | nt | i
CC(=O)c1ccc(NC(=O)C(Cc2ccccc2)NS(=O)(=O)c2ccc3c(c2)CCC(=O)N3)cc1 (configuration not stated) | nt | i | i | nt | i
Cc1ccc(S(=O)(=O)Nc2cc(Cl)c(O)c3ncccc23)cc1 | 0.708µM | nt | nt | 1.26µM | nt
COc1cccc(/C=N/NC(=S)NCCc2ccccc2)c1 | 15.8µM | nt | nt | ? | nt
CCOC(=O)c1[nH]c2ccc(Cl)cc2c1NC(=O)/C=C/c1ccc2c(c1)OCO2 | ? | i | i | 4.5µM | i
O=C(N/N=C/c1cccnc1)c1cc(-c2ccc(Br)cc2)nc2ccccc12 | i | nt | nt | i | nt
CCOC(=O)c1ccc(NC(=O)c2ccc(NC(=O)c3ccccc3)cc2)cc1 | i | i | i | i | i
S=C1NCN(Cc2cccnc2)CN1c1cccc2ccccc12 | i | i | i | i | i
Cc1oc2ncn(CC(C)C)c(=O)c2c1C(=O)N(CCN(C)C)Cc1ccccc1 | nt | i | i | nt | i
COc1ccc(S(=O)(=O)N2CCc3cc4c(cc3C2C)OCCCO4)cc1 (configuration not stated) | i | nt | nt | i | nt
O=C(CSc1nnc(NC(=O)c2ccco2)s1)Nc1ccccc1 | i | i | i | i | i
Cc1[nH]n(-c2ccccc2)c(=O)c1C=Nc1cccc2cccnc12 | 0.63µM | i | ? | 0.63µM | ?
CCCn1c(-c2ccncc2)n[nH]c1=S | ? | i | i | i | i
CCOC(=O)c1cnc2c(Cl)cc(Cl)cc2c1Nc1ccccc1OC | nt | i | i | nt | i
CC(C)(C)c1ccc(C(=O)c2c[nH]c(C(=O)NCC3CCCO3)c2)cc1 (configuration not stated) | ? | i | i | 13µM | i
SMILES | RORg inh | Tau fibril FP | Tau fluor counter | VP16 counter | Tau ThT inhib
Cc1cc(C)c(Cn2c3ccccc3c3cnn(CC(=O)NCCCc4ccccc4)c(=O)c32)c(C)c1 | nt | i | i | nt | i
O=C(NCc1ccccc1Cl)C1CCCN(C(=O)c2cnn(-c3ccc(F)cc3)c2-n2cccc2)C1 (configuration not stated) | nt | i | i | nt | i
COc1ccccc1CNC(=O)c1c(N)n(CCCN2CCOCC2)c2nc3ccccc3nc12 | i | i | ? | ? | 25µM
Cc1cc(Nc2ccccc2)nn1C(=O)c1ccccc1 | i | i | ? | i | i
O=C1C(Cl)=C(N2CCN(c3ccccc3[N+](=O)[O-])CC2)C(=O)c2ccccc21 | i | 10µM | 8.91µM[quencher] | ? | 3.55µM
COc1cccc(C(=O)NC(=S)Nc2nnn(C)n2)c1 | 8.91µM | i | i | 11.2µM | i
O=C(Nc1nc(-c2ccc(Br)cc2)ns1)c1ccccc1F | nt | i | i | nt | i
Cc1ccc2c(c1)c1ncnc(N3CCOCC3)c1n2C | i | i | i | i | i
COc1ccc(NC(=O)c2ccc(-c3ccc(-c4noc(C)n4)cc3C)cc2)cc1OCCN(C)C | 14µM | i | ? | ? | ?
NC(=S)N/N=C1\CCOc2ccc(Cl)cc21 | 3.2µM | i | i | 8.9µM | i
O=C(Nc1nnc(-c2ccncc2)o1)c1ccc2ccccc2c1 | 1.12µM | nt | nt | 0.562µM | nt
Cc1ccc(NC(=O)C2CCN(S(=O)(=O)c3ccc4c(c3)NC(=O)C(C)S4)CC2)cc1Cl (configuration not stated) | ? | nt | nt | 7.1µM | nt
COc1cc(OC)c(NC(=O)C2=C(C)C(=O)OC23CCN(C(C)=O)CC3)cc1Cl | nt | i | i | nt | i
CCNC(=S)NC1CC2CCC(C1)N2Cc1ccccc1 (configuration not stated) | i | i | i | i | i
Clc1ccccc1Cn1c(/C=C/c2ccco2)nc2ccccc21 | 11µM | i | i | ? | ?
NNc1nc(Nc2ccccc2)nc(N2CCCCC2)n1 | 5µM | i | ? | 7.1µM | ?
C/C(=N\NC(=O)C1CC1)c1ccccc1Br | ? | nt | nt | 10µM | nt
COc1ccccc1C1CCN(Cc2cccc([N+](=O)[O-])c2)CC1 | i | i | i | i | i
CC(C)(C)c1ccc(/C=C/C(=O)NC2=NCCS2)cc1 | 2.8µM | i | i | 4.5µM | i
CN(c1ccc(C(=O)Nc2nccs2)cc1)S(=O)(=O)c1ccccc1 | 2.82µM | i | i | i[0.365 µM] | i
CC1=NN(c2ccccc2)C(=O)/C1=C\c1ccc(Br)s1 | ? | i | ? | ? | 13µM
Cc1ccccc1-c1cc(-c2ccccc2O)on1 | 13µM | i | ? | i | i
COc1ccc(C(=O)/C=C/c2ccc(N3CCCCC3)c([N+](=O)[O-])c2)c(OC)c1 | ? | i | ? | i | 4µM
Cc1ccc(NC(=O)c2ccccc2Br)c(C(=O)c2ccccc2)c1 | nt | i | i | nt | i
